In ChEMBL document CHEMBL4513216, “Probing the Open Global Health Chemical Diversity Library for Multistage-Active Starting Points for Next-Generation Antimalarials” (ACS Infect Dis, 2020):
In all, about 65,000 compounds went through this assay and about 2,100 (3.2%) showed an effect of 50% or more. The median lay at about -52%. What follows is part of a selection rich in strong results, with near analogues and random picks from the rest.

These molecules were tested on Plasmodium falciparum (assay: Screen against P. falciparum Asexual Blood Stage (ABS), at 5uM). Conditions: tested at 5 uM.
Assay type: functional, Dd2

Row | Structure (SMILES) | INHIBITION
1 | Cc1nn(C)c(C)c1C1CCCN1Cc1cccc(OCC(N)=O)c1 (stereo unspecified) | -22.6%
2 | O=C(CCCOc1cccc(F)c1)N1CCCC(n2cccn2)C1 (stereo unspecified) | -31.5%
3 | CCCN1CCC2(CC1)COc1ccccc1S(=O)(=O)N(CC1CC1)C2 | -32.6%
4 | CCC(=O)N1CCCCC1c1nc(O)c2c(n1)CN(C(C)=O)CC2 (stereo unspecified) | -29.8%
5 | Fc1ccc(C2(NCc3ccccc3)CCOCC2)cc1 | 64.2%
6 | CNC(=O)C1Cn2ccnc2C2(CCN(Cc3nccs3)CC2)O1 (stereo unspecified) | -118%
7 | CC(C)n1c2ccccc2c2c1cc(C(=O)NCCO)n2C(=O)N(C)C | -69.4%
8 | Cc1cc(Oc2ccccc2F)nc(C2CCCCN2)n1 (stereo unspecified) | 57.5%
9 | COCCNC(=O)c1cc(C(C)C)nc(N2CCCCC2)n1 | -39.9%
10 | O=C(NCC1CCN(CCc2ccccc2)C1)c1cc(Cl)c[nH]1 (stereo unspecified) | 65.1%
11 | COCCO[C@@H]1CCN(Cc2csc(C)n2)[C@H]1Cc1ccccc1 | 65.8%
12 | COC[C@@]12CCC[C@@H]1CN(C(=O)CN(C)C)C2 | -1.68%
13 | O=S(=O)(NCC1CCOC1)N1CCc2ccccc2C1 (stereo unspecified) | -80.7%
14 | CN1CCN(C(CNC(=O)CCn2cccn2)c2cccs2)CC1 (stereo unspecified) | -29.5%
15 | Cc1oc(C)c(C(=O)NCc2cccnc2N(C)C)c1C | -69.8%
16 | NC1CCCCN(Cc2cc(C3CCCCC3)no2)C1 (stereo unspecified) | 62%
17 | CC1CCCN(Cc2ccc(C(N)=O)cc2)C1 (stereo unspecified) | -118%
18 | CC(C)Nc1nc(N2CCCC2)nc2c1CN(C(C)C)CC2 | 66.8%
19 | Cc1ccc(-c2nccn2-c2ccc(OC3CCN(C)CC3)cc2)o1 | 55.1%
20 | Cc1ccsc1C(Cc1ccccc1)NC(=O)CNC(=O)C1CC1 (stereo unspecified) | 69.9%
21 | COc1ccc(CN(C)[C@@H]2CN(C(=O)c3cncs3)C[C@H]2O)cc1 | -40.5%
22 | O=S(=O)(NCCc1ccccc1F)N1CCOCC1 | -122%
23 | CC(=O)N1CCCC1c1ccnc(Nc2cncnc2)n1 (stereo unspecified) | -101%

Row | Structure (SMILES) | INHIBITION
24 | COc1ccc(-c2cccc(-c3ccn(CCCN(C)C)n3)c2)nn1 | -18.6%
25 | Clc1cc(NCc2ncc[nH]2)nc2[nH]ccc12 | -48.4%
26 | CN1CCCCC1C(=O)N1CCN(c2ccccc2C#N)CC1 (stereo unspecified) | 11.5%
27 | CCN1CCCC(O)(CNCc2ccccc2F)C1 (stereo unspecified) | 40.6%
28 | COc1ccccc1CN1CCCC2(Cc3ccccc3CNC2=O)C1 (stereo unspecified) | 54.5%
29 | CCn1cnnc1C1CCN(C(=O)c2cnn(C(C)(C)C)c2)CC1 | -133%
30 | Cc1cccn2cc(CN3CCCC(O)C3)nc12 (stereo unspecified) | -34.8%
31 | Cc1c(C)n(Cc2ccccn2)c2nc3c(c(N)c12)CCCC3 | 46.7%
32 | CC(C)c1cc(C(=O)NCCc2nc(-c3ccncc3)n[nH]2)[nH]n1 | 66.4%
33 | Cc1nc(C2CCCN2Cc2nnc(C3CC3)o2)no1 (stereo unspecified) | -171%
34 | CN(Cc1ccco1)C1CCC12CCN(C(=O)c1ccncc1)CC2 (stereo unspecified) | 38.3%
35 | O=C(N1CCCCC1)N1CCN(CC(O)c2ccccc2)CC1 (stereo unspecified) | -4.34%
36 | CC(C)N(C)Cc1cnc2n1CCN(C(=O)Cc1ccccn1)C2 | -6.41%
37 | CC1CCCN(CCNC(=O)c2scnc2Cl)C1 (stereo unspecified) | -37.9%
38 | c1cnn(CC2CCCN2c2ncnc3ccsc23)c1 (stereo unspecified) | -122%
39 | O=C(CCc1ccccc1)NCC1CCN(Cc2cccs2)CC1 | -7.73%
40 | NCC1Cc2cc(-c3cncc(C(=O)N4CCCCC4)n3)cc(F)c2O1 (stereo unspecified) | 51.3%
41 | CCCn1cc(CN2CCC(c3[nH]ncc3S(C)(=O)=O)C2)cn1 (stereo unspecified) | -45.2%
42 | Cc1ccccc1COCCOCn1c(C)cc(=O)[nH]c1=O | -70.8%
43 | CCc1c(C)nc2ccccc2c1N1CCC(C(=O)NC)CC1 | 52.7%
44 | CC(CNC(=O)c1cccnc1)Oc1ccc(F)cc1 (stereo unspecified) | -61.4%
45 | CNc1ccc(CC2CCCN(Cc3c[nH]cn3)C2)nn1 (stereo unspecified) | -105%
46 | Cc1oc(-c2ccccc2)nc1CN1CCC(c2ccnn2C)CC1 | -18.9%

Row | Structure (SMILES) | INHIBITION
47 | Cc1nc(N(C)CCN(C)C)c2cnn(C)c2n1 | -71.9%
48 | CN1CCCC1CNC(=O)CCOc1ccc(Br)cc1 (stereo unspecified) | 62.6%
49 | O=C(NC1CCN(c2ncccc2F)C1)c1cccc(-n2ccnc2)c1 (stereo unspecified) | -41.7%
50 | Clc1ccc(C(CNCc2ccncc2)n2cccn2)cc1 (stereo unspecified) | -50.1%
51 | COc1ccc2c(c1)C(=O)NC1(CC2)CCN(Cc2cccnc2)C1 (stereo unspecified) | -50.6%
52 | CC1CCN(CCNC(=O)c2ccn(-c3ccc(F)cc3)n2)CC1 | 60.9%
53 | Cc1ccc(-c2nc(CCNC(=O)NC3CCC(O)CC3)co2)cc1 (stereo unspecified) | -137%
54 | CC(C)c1cccc(NC(=O)Cn2c(=O)n(C)c(=O)c3sccc32)c1 | -34.2%
55 | N#CC1(C(=O)N2CCOC(c3ccc(Cl)cc3)C2)CCCC1 (stereo unspecified) | -11.4%
56 | CN(C(=O)c1ccc(S(=O)(=O)NC(C)(C)C)cc1)C1(C#N)CCC1 | 5.67%
57 | Cn1cnc2c1C(COCc1ccccc1)N(Cc1cccnc1)CC2 (stereo unspecified) | 36.7%
58 | CC(NCC1(N(C)C)CCOCC1)c1ccc(S(C)(=O)=O)cc1 (stereo unspecified) | -56.25%
59 | Cc1noc(C)c1CN1CC[C@H]2OCC[C@@H](C(=O)NCC3CC3)[C@H]2C1 | -48.5%
60 | CCOc1ncccc1CNc1nnc(C)c(C)c1C#N | 60%
61 | Cc1[nH]c2ccccc2c1-c1ccnc(N[C@@H](C)CO)n1 | -21.2%
62 | Cc1cc2n(n1)CC(CNC1CCN(Cc3ccncc3)CC1)CN2 (stereo unspecified) | -0.937%
63 | O=C([C@H]1CCCO1)N1CCCC2(COCCN(c3ccccc3)C2)C1 (stereo partly specified) | 25.2%
64 | c1ccc(OC2CCCC2)c(CNC2CCc3ncnn3C2)c1 (stereo unspecified) | 20.5%
65 | CC(C)NC(=O)Nc1ccc(CNCc2ccc(OC(F)F)cc2)cc1 | -97.1%
66 | CN1CCC2(CCCN(S(=O)(=O)c3ccc(-c4cnco4)s3)C2)C1 (stereo unspecified) | 52.1%
67 | Cn1ccnc1CN(Cc1ccccn1)Cc1ccccc1Cl | 79.4%
68 | CCC(C)Oc1ccc(CNCCNC(C)=O)cc1Cl (stereo unspecified) | -29.5%
69 | Cc1cc(CCC(=O)NCc2ncc[nH]2)ccc1Br | -116%

Row | Structure (SMILES) | INHIBITION
70 | Oc1cc(CCC2CCCCN2)cc(-c2ccncc2)c1 (stereo unspecified) | 67.5%
71 | CC(C)c1cc(C(=O)NCCN2CCOCC2)nc(N2CCCC2)n1 | -70.3%
72 | OC(CNc1nc(C2CCCC2)nc2c1CCNCC2)C(F)(F)F (stereo unspecified) | 64.6%
73 | COC(=O)NCC(=O)NC(c1ccc(Cl)cc1)C(F)(F)F (stereo unspecified) | 38%
74 | c1ncn(Cc2nnc(C3CCN(CC4CC4)CC3)n2C2CC2)n1 | -88.1%
75 | COc1ccc([C@@H]2CN(Cc3cccnc3N)C[C@H]2N(C)C)cc1 | 53.9%
76 | CCc1ccc(CN2CCCCC2c2n[nH]cc2-c2cc(C)no2)cc1 (stereo unspecified) | 33.5%
77 | Cc1ccc2ncccc2c1CN1CC[C@H](N(C)C)[C@H](CCC(=O)O)C1 | -3.92%
78 | CCNC(=O)[C@@H]1C[C@H](N)CN1Cc1ccc(-c2cc[nH]n2)o1 | -81.2%
79 | CN(CCO)c1nc(-c2ccccn2)nc2c1CCNC2 | -79.2%
80 | CN(C)c1cc(C(=O)N2CCCCC2)ccn1 | -78.5%
81 | O=C(c1cc(Cl)ccc1OC1CCN(C2CCCC2)CC1)N1CC(O)C1 | -96%
82 | Cc1nc(C)n(CC2CCCCN2Cc2nc(-c3ccco3)no2)n1 (stereo unspecified) | 61.7%
83 | CN(C)C(=O)NC[C@@H]1OC[C@H]2CN(Cc3cccc(F)c3)CC[C@H]21 | -66.7%
84 | CCc1c(C)sc2ncnc(N3C[C@H](O)[C@@H](N4CCCC4)C3)c12 | 62%
85 | c1ccc(CN2CCc3c(COCc4ccncc4)cncc3C2)nc1 | -14.6%
86 | Cc1cnc(CCN(C)C(=O)c2ccc(O)nc2C)s1 | -151%
87 | Cn1cc(NS(=O)(=O)c2ccc3c(c2)CCCC3)ccc1=O | -133%
88 | COc1ccccc1OC1CN(C(=O)c2ccccc2C(C)=O)C1 | -184%
89 | COC(=O)NCCC(=O)NC(c1ccc(Cl)cc1)C(F)(F)F (stereo unspecified) | 63.6%
90 | Cn1ccnc1CN1CCN(CC2CC2)[C@@H]2CS(=O)(=O)C[C@@H]21 | -222%
91 | COc1cccc(-c2ccnc(C3CCNCC3)c2)c1 | -73.8%
92 | c1cc(CNCc2ccc(-n3cncn3)nc2)cc(OC2CCCC2)c1 | -6.1%

Row | Structure (SMILES) | INHIBITION
93 | O[C@H]1CC[C@@H](Cc2cc(-c3ccccc3)on2)O[C@@H]1CNCC1CC1 | 39.2%
94 | c1ccc(N2CCOC3(CCCN(c4ncccn4)C3)C2)nc1 (stereo unspecified) | -101%
95 | CN(C)CCN1C(=O)CCC12CCCN(C(=O)CC1CC1)CC2 (stereo unspecified) | -26.4%
96 | O=C(NCCc1ccccn1)[C@@H]1CC[C@@H]2[C@@H](CCN2Cc2ccoc2)O1 | -60.9%
97 | CCC1=NC(SCC(=O)c2ccccc2)c2cc(CC)sc2N1 (stereo unspecified) | -23.2%
98 | Cc1nc(NCc2cccnc2)cc(C2COCCN2)n1 (stereo unspecified) | -124%
99 | Cc1ncc(C(=O)N2CCCC2(C)C(=O)N2CCOCC2)c(C)n1 (stereo unspecified) | -32.2%
100 | COC(=O)c1sc2cccc(F)c2c1CNC(=O)C1CCOC1 (stereo unspecified) | -5.44%
101 | Cc1cn2c(n1)CCC(NC(=O)CCCOCc1ccccc1)C2 (stereo unspecified) | -45.8%
102 | O=C(CCn1ccc2cc(Br)ccc21)NC[C@@H]1CCCN2CCCC[C@H]12 | 67.1%
103 | c1cnc(N2CCC3(CCN(Cc4cccnc4)CC3)CC2)nc1 | -71.4%
104 | C[C@]1(O)CN(CC(=O)N2CCCC2)CC[C@@H]1Oc1cccc(F)c1 | 25%
105 | Cc1nc(C(=O)N(C)[C@@H]2CCC[C@@H](Oc3ccccc3)[C@@H]2O)co1 | -3.45%
106 | Cc1ccccc1CN1C[C@@H](CN(C)CCO)[C@@H](CO)C1 | 7.46%
107 | c1cn(-c2ccc(N3CCC(NC4CC4)CC3)cc2)cn1 | 18.4%
108 | CC(C)Cc1noc(CN(C)c2cc(N(C)C)ncn2)n1 | 50.4%
109 | Cc1cccc(CN2CCC3(CCN(c4ncccn4)C3)C2=O)c1 (stereo unspecified) | -63.6%
110 | O=C(COCCOc1ccccc1)NC1CCN(c2ncccn2)CC1 | -7.73%
111 | Cc1cccc(CN2CCCC3(CCC(=O)N3CCN(C)C)CC2)n1 (stereo unspecified) | 45.5%
